Laboratory results as given in PubChem BioAssay (NCI).
The panel holds about 83,000 compounds, 20% with a hit somewhere; the sample as a whole holds those more often.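 Compound tested at a single concentration for 48 hours in 96-well plates; a percent growth value below 10 was scored as active.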 Unmarked numbers belong to inactive results. Active and inactive are the calls of the source.

Key:
Assay in all cases: NCI-60 one-dose screen, 48 h (100 = growth as untreated, 0 = no growth, -100 = all killed)
Settings in all cases: 10 µM
NCI-H23 lung = system: NCI-H23 lung
NCI-H226 lung = system: NCI-H226 lung
NCI-H322M lung = system: NCI-H322M lung
HOP-62 NSCLC = system: HOP-62 NSCLC
NCI-H460 lung = system: NCI-H460 lung
HOP-92 NSCLC = system: HOP-92 NSCLC
NCI-H522 lung = system: NCI-H522 lung
A549/ATCC NSCLC = system: A549/ATCC NSCLC
786-0 renal = system: 786-0 renal
COLO 205 colon = system: COLO 205 colon

Structure (SMILES) | growth (NCI-H23 lung) | growth (NCI-H226 lung) | growth (NCI-H322M lung) | growth (HOP-62 NSCLC) | growth (NCI-H460 lung) | growth (HOP-92 NSCLC) | growth (NCI-H522 lung) | growth (A549/ATCC NSCLC) | growth (786-0 renal) | growth (COLO 205 colon)
CN(C)CCC(=O)c1ccc(O)cc1 | 97% | 99% | 106% | 107% | 103% | 98.5% | 102% | 103% | 108% | –
CCCCCCCCCCCCCC(=O)Oc1ccc[nH]c1=O | 105% | 92.7% | 87% | 94.1% | 105% | 84.9% | 90.7% | 89.4% | 89.7% | 112%
CC(=O)Oc1ccc(Br)cc1C(=O)O | 98.6% | 99% | 101% | 86.9% | 106% | 97.8% | 91.4% | 103% | 97.4% | –
Cc1cc(=O)cc(C)n1-c1ccccc1 | 96.5% | 96.3% | 106% | 99.6% | 107% | 90.6% | 102% | 99.1% | 90% | 106%
Cc1ccc(N)cc1[N+](=O)[O-] | 97.1% | 114% | 129% | 99.5% | 109% | 90% | 94.5% | 100% | 108% | 110%
O=C(O)C(c1ccccc1)C(O)c1ccccc1 (stereo not given) | 104% | 77.8% | 97.6% | 101% | 106% | 93% | 96.1% | 90.8% | 107% | –
COc1ccc(C2(O)CCCCC2)cc1 | 97.9% | 92.1% | 105% | 102% | 105% | 73.2% | 99.7% | 101% | 98.5% | 112%
CC1(C)N=C(N)N=C(N)N1c1ccc(Cl)cc1 | 37.2% | 76.1% | 59.2% | 36.9% | 18.3% | 132% | 46.6% | 27.4% | 17.7% | –
N#CCc1ccc([N+](=O)[O-])cc1 | 98.5% | 98.2% | 99.1% | 90.7% | 102% | 92.7% | 101% | 96.6% | 106% | 105%
CC(=O)c1ccc(C(C)(C)C)cc1 | 95.7% | 98.4% | 104% | 91.9% | 106% | 80.6% | 99.6% | 101% | 100% | –
CCOC(=O)C1=C(C)NC(=O)NC1c1cccs1 (stereo not given) | 98.4% | 110% | 111% | 109% | 118% | 107% | 101% | 94.8% | 106% | 107%
NC(=S)NN=C1CCCC1 | 83.2% | 95.6% | 91.7% | 95% | 104% | 82.1% | 99.8% | 81.1% | 106% | 101%
O=[N+]([O-])c1ccc(/C=C/C=C/c2ccccc2)c(Cl)c1 | 89.8% | 102% | 96.4% | 105% | 84.5% | 84.4% | 80.9% | 89.8% | 95.6% | 119%
CCOc1ccc2[nH]c(=S)sc2c1 | 94.4% | 109% | 105% | 99.1% | 110% | 82.2% | 104% | 103% | 99.7% | 112%
COC(=O)c1[nH]c(=O)c(C#N)c(C(=O)OC)c1C(=O)c1ccccc1 | 95.4% | 97.7% | 101% | 94.2% | 102% | 101% | 99.7% | 93.7% | 100% | 123%
NC(=O)N/N=C\c1ccco1 | 108% | 102% | 94.1% | 112% | 117% | 102% | 92.1% | 110% | 104% | 119%
O=C(CC(=O)c1ccccc1O)c1ccccc1 | 80.8% | 88.6% | 103% | 77.2% | 88.8% | 100% | 83.1% | 89.8% | 89.5% | 101%
COS(=O)(=O)c1ccc(Br)cc1 | 97.6% | 101% | 118% | 95.6% | 115% | 98.1% | 104% | 103% | 111% | 104%
Nc1nc(N)c2cc(S(=O)(=O)c3cccc(C(F)(F)F)c3)ccc2n1 | 53.5% | 69.2% | 52.1% | 76.6% | 16.8% | 55.7% | 63.9% | 15.9% | 38.1% | 62.5%
Nc1ccc(C(=O)c2ccc(N)c(Br)c2)cc1Br | 44.4% | 65.3% | 65.5% | 29.5% | -0.543% (active) | 34.7% | -36.1% (active) | 17.9% | 34% | -30.6% (active)
Nc1nc2c(c(-c3nc(N)nc4c3CCc3ccccc3-4)n1)CCc1ccccc1-2 | 97.4% | 89.9% | 115% | 91.4% | 117% | 95.1% | 99.1% | 106% | 110% | 116%
O=C(Cc1nc2ccc([N+](=O)[O-])cc2nc1CC(=O)c1ccccc1)c1ccccc1 | 43.9% | 68% | 61% | 79.8% | 52.9% | 71.5% | 31.5% | 58.8% | 42% | 91.3%
Cc1ccc(C)n1-c1ccsc1C(=O)NNC(=O)CCl | 85.1% | 80.1% | 99.7% | 101% | 101% | 97.4% | 79.5% | 96.6% | 80.4% | 122%
O=c1c2ccccc2c(Br)c(Br)c2ccccc12 | 78.1% | 74.2% | 119% | 112% | 116% | 83.7% | -33.9% (active) | 95.1% | 84.3% | 55%
CCOc1ccc(I)cc1 | 96.7% | 103% | 120% | 107% | 108% | 90.3% | 105% | 104% | 109% | 111%
C/C(=C\c1cc(Cl)ccc1OCC(=O)O)[N+](=O)[O-] | 96.2% | 108% | 118% | 103% | 123% | 101% | 75.6% | 92% | 117% | 115%
O=C(CS)Nc1ccc2ccccc2c1 | 111% | 121% | 127% | 120% | 97.6% | 101% | 118% | 122% | 105% | 112%
CC(C)CCCC(=O)O | 106% | 101% | 93.4% | 102% | 102% | 73.9% | 103% | 105% | 116% | 112%
CN(C)CCN(C)CC(C)(C)C(=O)/C=C/c1ccc(Cl)cc1 | 5.94% (active) | -3.14% (active) | 5.34% (active) | 3.79% (active) | -14.9% (active) | -24.9% (active) | -62.6% (active) | 8.12% (active) | -22.5% (active) | -86.5% (active)
N=c1c(C(=O)OCc2ccccc2)ncc(CCl)n1O | 100% | 92.9% | 98.6% | 95.7% | 99.4% | 97.3% | -43.4% (active) | 101% | 81.6% | 116%
